Data published in article PMC4336329 (PLoS ONE, 2015).
About 14,000 (4.5%) of roughly 310,000 compounds showed an effect of 50% or more. The effect is printed as a negative number. This excerpt belongs to a sample that is enriched for strong results.

These compounds were tested against human ether-à-go-go-related gene (hERG) potassium channel (human, UniProt Q12809) (assay: primary screen, population patch clamp on CHO cells stably expressing hERG; higher = less effect of the substance).
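Also: peak tail current of the secondary pulse compared with the same well before compound.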

human ether-à-go-go-related gene (hERG) potassium channel, sequence (Q12809 whole entry, looked up): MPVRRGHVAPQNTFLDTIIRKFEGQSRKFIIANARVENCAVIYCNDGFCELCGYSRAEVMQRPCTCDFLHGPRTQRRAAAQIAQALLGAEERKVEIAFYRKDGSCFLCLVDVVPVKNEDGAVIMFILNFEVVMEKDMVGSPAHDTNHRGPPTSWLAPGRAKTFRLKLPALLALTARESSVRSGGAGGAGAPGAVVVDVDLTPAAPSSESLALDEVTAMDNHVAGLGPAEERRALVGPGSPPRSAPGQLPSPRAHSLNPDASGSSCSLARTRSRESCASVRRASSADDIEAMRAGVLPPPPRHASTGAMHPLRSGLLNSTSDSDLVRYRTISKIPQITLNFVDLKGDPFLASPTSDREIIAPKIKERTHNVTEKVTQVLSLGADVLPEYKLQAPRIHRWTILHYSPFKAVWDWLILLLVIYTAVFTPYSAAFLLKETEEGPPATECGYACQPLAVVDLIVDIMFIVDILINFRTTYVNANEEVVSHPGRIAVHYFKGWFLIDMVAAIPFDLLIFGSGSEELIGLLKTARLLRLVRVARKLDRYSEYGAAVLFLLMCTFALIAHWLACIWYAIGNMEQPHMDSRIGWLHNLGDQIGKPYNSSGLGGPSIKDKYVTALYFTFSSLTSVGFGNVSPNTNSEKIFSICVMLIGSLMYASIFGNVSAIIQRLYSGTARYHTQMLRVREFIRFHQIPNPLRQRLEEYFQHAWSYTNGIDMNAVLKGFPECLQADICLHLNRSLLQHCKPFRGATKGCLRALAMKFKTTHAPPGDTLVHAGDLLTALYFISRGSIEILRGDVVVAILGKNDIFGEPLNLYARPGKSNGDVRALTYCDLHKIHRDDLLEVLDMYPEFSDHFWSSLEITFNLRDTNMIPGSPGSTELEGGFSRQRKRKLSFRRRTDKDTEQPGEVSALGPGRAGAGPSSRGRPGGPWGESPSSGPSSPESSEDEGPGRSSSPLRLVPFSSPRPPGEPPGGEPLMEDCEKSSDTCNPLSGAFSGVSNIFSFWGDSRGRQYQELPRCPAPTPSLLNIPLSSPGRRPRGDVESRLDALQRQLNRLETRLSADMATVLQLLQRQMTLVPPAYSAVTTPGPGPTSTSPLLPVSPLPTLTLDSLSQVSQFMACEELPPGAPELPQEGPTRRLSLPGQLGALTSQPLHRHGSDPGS

Structure (SMILES) | hERG current change (%, negative = inhibition) at 10uM
COc1ccc2cc(C(=O)C3CCCN(C(=O)Cc4c(C)noc4C)C3)ccc2c1 (stereo not shown) | -68.5%
O=C(COc1ccccc1)N(Cc1cccs1)C1CCS(=O)(=O)C1 (stereo not shown) | -17.4%
COc1cccc(N=C2SC(C(=O)Nc3ccc(F)cc3)CC(=O)N2C)c1 (stereo not shown) | -11%
Cc1c(/C=N\NC(=O)C2COc3ccc(C(C)(C)C)cc3O2)c2ccccc2n1C (stereo not shown) | 14%
N#C/C(=C\c1ccc(OC(F)F)cc1)C(=O)N1CCCCC1 | -21.8%
O=C(Nc1cccnc1)c1ccccc1NS(=O)(=O)c1ccc(F)cc1 | -11.5%
CC(C)Cc1nc(S(=O)(=O)c2ccc(Cl)cc2)c(N2CCOCC2)o1 | -6.14%
COc1ccc(N2CC(C(=O)N3CCC4(CC3)CC(=O)c3ccccc3O4)CC2=O)cc1 (stereo not shown) | -78.1%
O=C(CN1CCOc2ccccc21)NCc1ccco1 | 2.93%
Cc1ccc(CNC(=O)CN2C(=O)NC3(CC(C)CC(C)(C)C3)C2=O)cc1 (stereo not shown) | -3.14%
O=C(OCc1ccc([N+](=O)[O-])cc1)c1cc(S(=O)(=O)N2CCCCC2)ccc1N1CCOCC1 | -75.9%
CCN(CC)CCSc1nc(O)c(Cc2ccccc2)c(=O)n1-c1ccccc1.Cl | 15.8%
CCCCCCCOC(=O)C1=C(C)Nc2ncnn2C1c1cccs1 (stereo not shown) | -0.122%
CCCNC(=S)Nc1ccc(Nc2ccccc2)cc1 | -15%
CC(C)C(=O)Nc1ccc(S(=O)(=O)N2CCC(c3nc4ccccc4[nH]3)CC2)cc1 | -42.7%
COc1ccc(/C=C(/NC(=O)c2ccccc2)C(=O)NCCCn2ccnc2)cc1OC | 19%
COc1ccc(OC)c(C2NC(=O)NC(C)=C2C(=O)Nc2ccc(C)cc2)c1 (stereo not shown) | 5.98%
O=C(c1ccc2ccccc2c1)N1CCN(c2ccccn2)CC1 | -20%
COCCN(C(=O)CSc1nnc(C)n1-c1ccc(C)cc1)c1c(N)n(Cc2ccccc2)c(=O)[nH]c1=O | -2.83%
CN1/C(=C\C(=O)c2cccc([N+](=O)[O-])c2)Sc2ccccc21 | 10.8%
COc1ccc(CNC(=O)c2cnc3cc(C)ccn3c2=O)cc1 | -8.79%
O=C(NC1CCCN(CCc2ccccc2)C1)c1c[nH]c2ccccc12 (stereo not shown) | -68.2%
O=C1CC[C@@H](CN(Cc2ccccc2)Cc2cn[nH]c2-c2cc3ccccc3o2)N1 | -6.77%
C=CCOc1ccccc1CNc1ccccc1C | -15.7%
O=C(O)C1CCCN(S(=O)(=O)c2cccc3cccnc23)C1 (stereo not shown) | 10.9%
O=C(NCCCn1ccnc1)/C(=C\c1cccnc1)NC(=O)c1cccc(Br)c1 | -0.509%
O=C(CC(Cc1ccccc1)C(=O)O)Nc1ccccc1 (stereo not shown) | 25.2%
Cc1nn(-c2ccccc2)c(Cl)c1C1C(C#N)=C(N)Oc2c1c(=O)oc1ccccc21 (stereo not shown) | 6.87%

Structure (SMILES) | hERG current change (%, negative = inhibition) at 10uM
COc1ccc2[nH]c(CN3CCC(n4nccc4NC(=O)C4CC4)CC3)c(C)c2c1 | -63.3%
CC12CCC(=O)N1C(C(=O)NNC(=O)c1ccc(Br)cc1)CS2 (stereo not shown) | -8.4%
CCCCCN(C(=O)CCC(=O)OCC(=O)NCc1cccc(OC)c1)c1c(N)n(CCCC)c(=O)[nH]c1=O | -0.375%
O=C(C1CCC1)N1CCN(S(=O)(=O)c2ccc([N+](=O)[O-])cc2)CC1 | -62.6%
COc1ccc(C(CC(=O)Nc2ccc(F)cc2)c2ccccc2)cc1 (stereo not shown) | 9.13%
CCOC(=O)c1c(CN2CCOCC2)n(-c2ccccc2)c2cc(Br)c(O)cc12.Cl | -7.35%
COc1cccc(NC(=O)CN2CCc3ccccc3C2)c1 | 10.3%
CC(C)CC(=O)NCC(C)NC(=O)CC(C)C (stereo not shown) | 3.51%
Cc1ccc(NC(=O)c2ccco2)c(NC(=O)Cc2cccs2)c1 | -2.72%
CN(C)CCCn1c(=O)n(Cc2ccccc2)c(=O)c2c3c(sc21)CCCCC3 | -58.9%
O=C(CSc1nncn1-c1ccccc1)Nc1ccccc1 | -0.536%
COc1ccc(NC(=O)C/C(C)=N/NC(=O)c2cnccn2)cc1 | 15.5%
CCc1ccc(NC(=O)NCCN2CCc3ccccc3C2)cc1 | -54.7%
COc1ccc(OCC(=O)N2CCCC(N3CCN(c4ccccc4C)CC3)C2)cc1 (stereo not shown) | -85.9%
CCOC(=O)c1c(CN(C)C)n(-c2ccc(C)cc2)c2cc(Br)c(O)cc12 | -35.8%
COCCNC(=O)C(c1cccs1)N(CCc1ccccc1)C(=O)Cn1nnc2ccccc21 (stereo not shown) | 6.51%
Cc1ccc(NC(=O)COC(=O)COc2ccc3ccc(=O)oc3c2)cc1[N+](=O)[O-] | 3.51%
Cc1ccc(CN2CCC(n3nccc3NC(=O)CCCc3ccccc3)CC2)o1 | -20.5%
Cc1ccc(CN2CCN(Cc3cnc(N(C)C)s3)CC2CCO)o1 (stereo not shown) | 6.05%
O=C(Cc1ccccc1)N1CCN(S(=O)(=O)c2cccc([N+](=O)[O-])c2)CC1 | -22.2%
COc1ccccc1C(=O)COC(=O)CNC(=O)c1ccc(Br)o1 | -50.7%
CN(CC1COc2ccccc2O1)C(=O)c1ccc(Cl)c(S(=O)(=O)N2CCCCCC2)c1 (stereo not shown) | -25.8%
O=C(/C(=C/c1ccccc1Cl)c1ccccc1)N1CCOCC1 | -3.84%
CCOC(=O)C1(CC2CC2)CCN(Cc2cc(Cl)c(O)c(OC)c2)CC1 | -57.1%
Cc1cc(C)n(-c2nc3c(c(=O)[nH]c(=O)n3C)n2C)n1 | 10.1%
Cn1c(O)c(N=NC(=O)CNC(=O)c2cccnc2)c2ccccc21 | 15.1%
CCc1ccc(CN2CCC(n3nccc3NC(=O)c3cccc(F)c3)CC2)cc1 | -75.3%
